Records with an inconclusive call do not appear. A number with no mark means an inactive call. The source made the active and inactive calls. The call rests on the fitted dose curve; in most records, active means well fitted cell-killing curve with a large enough effect in the repeat runs; inconclusive means weak or mixed curves, or effect the other way; inactive means flat fitted curve, though single readings scatter.
Experiment: cAMP Responsive Elements (CRE) small molecule agonists, cell-based qHTS assay: qHTS cell viability counter screen (AID 2060914);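 further: viability read after 3 h of compound exposure; nearly all actives have a fitted effect of over 50% in size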
Conditions: CRE-bla HEK293T viability, CellTiter-Glo luminescence, 5 h; series mostly up to 92.4 µM; activity change, negative = cytotoxicity: at the top concentration
Summary of the method: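 CRE-bla HEK 293T cells, plated 18 h at 37 °C, were exposed to compounds for 3 h at 37 °C/5% CO2. Viability was then measured in the same wells by CellTiter-Glo luminescence after 30 min at room temperature.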
On the % scale 0 is the no-effect control and ±100 the full control effect; potency means the concentration at half of the fitted maximal effect.

Row | Structure (SMILES) | activity change, negative = cytotoxicity | Potency
1 | C[C@H](CCC(=O)NCC(=O)O)[C@H]1CC[C@H]2[C@@H]3[C@H](O)C[C@@H]4C[C@H](O)CC[C@]4(C)[C@H]3C[C@H](O)[C@]12C | -2.93% | 
2 | CCOB(OCC)OCC | 1.65% | 
3 | CCCCCCCCCCCCCOS(=O)(=O)O | -22.9% | 
4 | C[C@@H]1C[C@H]2[C@@H]3C[C@H](F)C4=CC(=O)C(Cl)=C[C@]4(C)[C@@]3(F)[C@@H](O)C[C@]2(C)[C@@]1(O)C(=O)CO | 10.6% [at 42.5 µM] | 
5 | O=C(O)c1cc(O)c2ccccc2c1O | -15.2% | 
6 | COc1cccc(Br)c1 | -5.18% | 
7 | O=S(O)CO | 16.2% | 
8 | C#C[C@]1(OC(C)=O)CC[C@H]2[C@@H]3CCC4=C[C@@H](OC(C)=O)CC[C@@H]4[C@H]3CC[C@@]21C | -22.7% [at 42.5 µM] | 
9 | CCN(Cc1cccc(S(=O)(=O)O)c1)c1ccc(C(=C2C=CC(=[N+](CC)Cc3cccc(S(=O)(=O)O)c3)C=C2)c2ccccc2S(=O)(=O)[O-])cc1 |  | 38.7 µM (active)
10 | c1cnc(N2CCN(Cc3ccc4c(c3)OCO4)CC2)nc1 | 5.45% [at 42.5 µM] | 
11 | CC(C)Nc1ccc(NC(C)C)c2c1C(=O)c1ccccc1C2=O | -8.23% [at 42.5 µM] | 
12 | CCCC1C(CC)=CC(CC)=CN1c1ccccc1 (stereo not given) | -21.2% | 
13 | CN1CN(C)CN(C)C1 | -0.133% | 
14 | O=C(CCCl)NCCc1ccccc1 | -0.178% [at 42.5 µM] | 
15 | CCCCCCCCOC(=O)c1cc(O)c(O)c(O)c1 | -23.5% | 
16 | Cc1nc2ccc(CN(C)c3ccc(C(=O)N[C@@H](CCC(=O)O)C(=O)O)s3)cc2c(=O)[nH]1 | -0.404% [at 42.5 µM] | 
17 | CO[Si](CCCNc1ccccc1)(OC)OC | 2.96% | 
18 | COC(=O)CCCCC(=O)O | 1.17% | 
19 | OCCOc1cccc(OCCO)c1 | 0.627% | 
20 | O=C(O)CCCC[C@@H]1SC[C@@H]2NC(=O)N[C@@H]21 |  | inactive

Row | Structure (SMILES) | activity change, negative = cytotoxicity | Potency
21 | CCCNCCC | -6.14% | 
22 | C=CC(C)=CCC=C(C)C | 11.2% | 
23 | C=C(C)CCCC | 5.46% | 
24 | CCOc1ccccc1OCCN[C@H](C)Cc1ccc(OC)c(S(N)(=O)=O)c1 | 4.1% [at 42.5 µM] | 
25 | COCC(=O)O[C@]1(CCN(C)CCCc2nc3ccccc3[nH]2)CCc2cc(F)ccc2[C@@H]1C(C)C | -2.48% [at 42.5 µM] | 
26 | COc1cc2c(c(OC)c1OC)-c1ccc(OC)c(=O)cc1[C@@H](NC(C)=O)CC2 |  | inactive
27 | O=C(N/N=C/c1ccc([N+](=O)[O-])o1)c1ccc(O)cc1 | -16.8% [at 42.5 µM] | 
28 | O=c1cc(-c2ccccc2)oc2ccc3ccccc3c12 |  | 21.7 µM (active)
29 | c1ccc(-c2nn[nH]n2)cc1 | 5.56% | 
30 | Cc1cccc(C)c1[N+](=O)[O-] |  | inactive
31 | C=C(C)C(=O)OCCCCCCCCCCCCCCCCCC | 2.15% [at 18.9 µM] | 
32 | CC(=O)CC(=O)Nc1ccc2[nH]c(=O)[nH]c2c1 | 3.52% | 
33 | O=S(=O)(O)c1cc(O)c(O)c(S(=O)(=O)O)c1 | 5.62% | 
34 | CC(O)(c1ccc(Cl)cc1)c1ccc(Cl)cc1 | -22.3% | 
35 | CCCCN1C(=O)[C@@H]([C@H](O)C2CCCCC2)NC(=O)C12CCN(Cc1ccc(Oc3ccc(C(=O)O)cc3)cc1)CC2 | 23.6% | 
36 | COC(=O)c1ccc(I)cc1S(=O)(=O)NC(=O)Nc1nc(C)nc(OC)n1 | 6.38% | 
37 | Nc1nc2c(ncn2CCC(CO)CO)c(=O)[nH]1 | 3.5% [at 42.5 µM] | 
38 | O=C(O)CC(C(=O)O)S(=O)(=O)O (stereo not given) | -0.0204% | 
39 | COC(=O)C1=C(C)NC(C)=C(C(=O)OCCCN2CCC(c3ccccc3)(c3ccccc3)CC2)C1c1cccc([N+](=O)[O-])c1 (stereo not given) | -14.9% [at 42.5 µM] | 
40 | c1csc(SSc2cccs2)c1 | 8.7% | 
